Experiment [1] in a line: NCI Yeast Anticancer Drug Screen. Data for the rad50 strain (AID 155).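 Further: 0% = growth of vehicle-only cultures of the same strain.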 To be noted: S. cerevisiae rad50 strain growth inhibition, stronger effect = higher value. The method in brief: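 Inhibition values express reduced yeast growth in compound-treated cultures relative to vehicle-treated controls.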
Experiment [2] can be described thus: NCI Yeast Anticancer Drug Screen. Data for the mec2-1 strain (AID 157). The settings on record: S. cerevisiae mec2-1 strain, stronger effect = higher value. The method in brief:
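Cells of the genetically defined mec2-1 yeast strain are incubated with test compound. Inhibition of growth is calculated against vehicle-treated controls.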

A short description of experiment [3]: NCI Yeast Anticancer Drug Screen. Data for the sgs1 mgt1 strain (AID 161).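 Further: 0% = growth of cultures given vehicle only.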 To be noted: S. cerevisiae sgs1 mgt1 strain, stronger effect = higher value. A digest of the protocol: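 Read-out: growth inhibition vs vehicle controls. Cells: mutant yeast strain deficient in DNA damage repair.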
Experiment [4] can be described thus: NCI Yeast Anticancer Drug Screen. Data for the cln2 rad14 strain (AID 165).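 Further: 0% = growth equal to vehicle treated cultures.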 The settings on record: S. cerevisiae cln2 rad14 strain, stronger effect = higher value. A digest of the protocol: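 The screen exposed genetically defined yeast (cln2 rad14) to test compounds and scored growth inhibition relative to vehicle-treated controls.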
Experiment [5] is described as follows: NCI Yeast Anticancer Drug Screen. Data for the bub3 strain (AID 167). To be noted: S. cerevisiae bub3 mutant strain, stronger effect = higher value. The method in brief:
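Steps: expose the mutant yeast strain to compound; grow alongside vehicle-treated cultures; measure growth; express inhibition against the vehicle cultures.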

Experiment [6] can be described thus: NCI Yeast Anticancer Drug Screen. Data for the mlh1 rad18 strain (AID 175). To be noted: S. cerevisiae mlh1 rad18 strain growth inhibition, stronger effect = higher value. The method in brief: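 Compound-treated yeast growth, normalised to vehicle controls. Strain bears defined DNA repair mutations.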
Where [7] appears, read: at 5.0 µM (retest, dose inferred, filed as 0.5).
Where [8] appears, read: at 50.0 µM (retest, dose inferred, filed as 5.0).

Compounds without any hit were thinned out: in the full panel of roughly 79,000, 15% have a hit. Unmarked numbers belong to inactive results. The source made the active and inactive calls. No stated cut-off is given here; in the data, active means growth inhibition above about 70%; inactive means the rest.

Take `COc1cc(NCc2ccc3nc(-c4ccccc4)c(N)nc3c2)cc(OC)c1OC`: the growth inhibition in experiment [1] (setting [7]) is 7%; in experiment [1] (setting [8]) it was -19%; in experiment [1] (at 50.0 µM) it was -8.3%; in experiment [2] (setting [7]), -1%; in experiment [2] (setting [8]) it was -12%; in experiment [2] (at 50.0 µM), -9.45%. In addition, the growth inhibition is -3% in experiment [3] (setting [7]); 7% in experiment [3] (setting [8]); 50% in experiment [3] (at 50.0 µM); 5% in experiment [4] (setting [7]); 3% in experiment [4] (setting [8]); 16.6% in experiment [4] (at 50.0 µM). For the same compound, the growth inhibition was 8% in experiment [5] (setting [7]); -10% in experiment [5] (setting [8]); 37.2% in experiment [5] (at 50.0 µM); -16% in experiment [6] (setting [7]); 5% in experiment [6] (setting [8]); 70.3% (active) in experiment [6] (at 50.0 µM).
Turning to `[Cu+2].[O-]/N=C/c1cccc(O)c1[O-].[O-]/N=C/c1cccc(O)c1[O-]`, the growth inhibition in experiment [1] (setting [7]) is -16%; in experiment [1] (setting [8]), 99% (active); in experiment [1] (at 50.0 µM), 93.8% (active); in experiment [2] (setting [7]) it was -14%; in experiment [2] (setting [8]) it was 99% (active); in experiment [2] (at 50.0 µM), 96.7% (active). Besides, the growth inhibition is -14% in experiment [3] (setting [7]); 99% (active) in experiment [3] (setting [8]); 96.8% (active) in experiment [3] (at 50.0 µM); -12% in experiment [4] (setting [7]); 98% (active) in experiment [4] (setting [8]); 94.8% (active) in experiment [4] (at 50.0 µM). Further, the growth inhibition is -20% in experiment [5] (setting [7]); 99% (active) in experiment [5] (setting [8]); 97.7% (active) in experiment [5] (at 50.0 µM); -4% in experiment [6] (setting [7]); 98% (active) in experiment [6] (setting [8]); 94% (active) in experiment [6] (at 50.0 µM).
As for `Cc1cc(-c2ccc(N=Nc3cc(S(=O)(=O)O)c4ccccc4c3N)c(C)c2)ccc1N=Nc1cc(S(=O)(=O)O)c2ccccc2c1N`, the growth inhibition was 19% in experiment [1] (setting [7]); 82% (active) in experiment [1] (setting [8]); 64.6% in experiment [1] (at 50.0 µM); 16% in experiment [2] (setting [7]); 60% in experiment [2] (setting [8]); 52.1% in experiment [2] (at 50.0 µM). In addition, the growth inhibition is 29% in experiment [3] (setting [7]); 69% in experiment [3] (setting [8]); 66.8% in experiment [3] (at 50.0 µM); 31% in experiment [4] (setting [7]); 48% in experiment [4] (setting [8]); 30.6% in experiment [4] (at 50.0 µM). The growth inhibition in experiment [5] (setting [7]) is 26%; in experiment [5] (setting [8]) it was 73% (active); in experiment [5] (at 50.0 µM) it was 73.7% (active); in experiment [6] (setting [7]) it was 32%; in experiment [6] (setting [8]) it was 86% (active); in experiment [6] (at 50.0 µM), 71% (active).
Regarding `COc1ccc(Cl)c(-c2cc(OC)c(N=N/C(=N/Nc3ccc([N+](=O)[O-])cc3)c3ccc([N+](=O)[O-])cc3)cc2Cl)c1`, the growth inhibition was 95% (active) in experiment [1] (setting [7]); 19% in experiment [1] (setting [8]); 70.9% (active) in experiment [1] (at 50.0 µM); 98% (active) in experiment [2] (setting [7]); 4% in experiment [2] (setting [8]); 45.5% in experiment [2] (at 50.0 µM). In addition, the growth inhibition is 44% in experiment [3] (setting [7]); -18% in experiment [3] (setting [8]); 60.2% in experiment [3] (at 50.0 µM); 74% (active) in experiment [4] (setting [7]); 0% in experiment [4] (setting [8]); 50.2% in experiment [4] (at 50.0 µM). The growth inhibition in experiment [5] (setting [7]) was 99% (active); in experiment [5] (setting [8]), 5%; in experiment [5] (at 50.0 µM), 44.5%; in experiment [6] (setting [7]), 98% (active); in experiment [6] (setting [8]), 17%; in experiment [6] (at 50.0 µM) it was 76.1% (active).
With `Fc1ccc(NC(=S)SCc2ccco2)cc1`, the growth inhibition in experiment [1] (setting [7]) is 5%; in experiment [1] (setting [8]), 87% (active); in experiment [1] (at 50.0 µM), 89% (active); in experiment [2] (setting [7]), 0%; in experiment [2] (setting [8]), 71% (active); in experiment [2] (at 50.0 µM) it was 61.6%. Further, the growth inhibition in experiment [3] (setting [7]) was 5%; in experiment [3] (setting [8]) it was 67%; in experiment [3] (at 50.0 µM) it was 84.7% (active); in experiment [4] (setting [7]), 1%; in experiment [4] (setting [8]), 24%; in experiment [4] (at 50.0 µM), 42.5%. In addition, the growth inhibition in experiment [5] (setting [7]) was -5%; in experiment [5] (setting [8]), 34%; in experiment [5] (at 50.0 µM), 26.6%; in experiment [6] (setting [7]), 1%; in experiment [6] (setting [8]), 77% (active); in experiment [6] (at 50.0 µM), 95.4% (active).
Regarding `Cc1c(CCCl)c(N=[N+]=[N-])n2c(nc3ccccc32)c1C#N`, the growth inhibition is 31% in experiment [1] (setting [7]); 46% in experiment [1] (setting [8]); 83.8% (active) in experiment [1] (at 50.0 µM); 27% in experiment [2] (setting [7]); 45% in experiment [2] (setting [8]); 71.2% (active) in experiment [2] (at 50.0 µM). The growth inhibition in experiment [3] (setting [7]) is 23%; in experiment [3] (setting [8]) it was 51%; in experiment [3] (at 50.0 µM), 56.6%; in experiment [4] (setting [7]), 20%; in experiment [4] (setting [8]), 34%; in experiment [4] (at 50.0 µM), 63.4%. Besides, the growth inhibition is 23% in experiment [5] (setting [7]); 57% in experiment [5] (setting [8]); 78.2% (active) in experiment [5] (at 50.0 µM); 28% in experiment [6] (setting [7]); 48% in experiment [6] (setting [8]); 56.5% in experiment [6] (at 50.0 µM).
Take `Cc1cccc2c(Nc3ccc(NS(C)(=O)=O)cc3)c3ccccc3nc12`: the growth inhibition in experiment [1] (setting [7]) is 55%; in experiment [1] (setting [8]) it was 94% (active); in experiment [1] (at 50.0 µM) it was 96.5% (active); in experiment [2] (setting [7]), -1%; in experiment [2] (setting [8]), 41%; in experiment [2] (at 50.0 µM), 47.3%. The growth inhibition in experiment [3] (setting [7]) was 1%; in experiment [3] (setting [8]) it was 17%; in experiment [3] (at 50.0 µM), 28.6%; in experiment [4] (setting [7]) it was -7%; in experiment [4] (setting [8]) it was 19%; in experiment [4] (at 50.0 µM), -12.7%. Moreover, the growth inhibition is -2% in experiment [5] (setting [7]); 2% in experiment [5] (setting [8]); 24.6% in experiment [5] (at 50.0 µM); -2% in experiment [6] (setting [7]); 31% in experiment [6] (setting [8]); 39.3% in experiment [6] (at 50.0 µM).
As for `C1CCC2[N-]CC3CCCCC3[N-]CC3CCCCC3[N-]CC3CCCCC3[N-]CC2C1.[Cl][Fe]([Cl])([Cl])[Cl].[Fe+6]` (configuration not stated), the growth inhibition in experiment [1] (setting [7]) was 41%; in experiment [1] (setting [8]), 97% (active); in experiment [1] (at 50.0 µM) it was 96.3% (active); in experiment [2] (setting [7]), 10%; in experiment [2] (setting [8]), 98% (active); in experiment [2] (at 50.0 µM) it was 98.5% (active). Moreover, the growth inhibition was 25% in experiment [3] (setting [7]); 98% (active) in experiment [3] (setting [8]); 98.5% (active) in experiment [3] (at 50.0 µM); 0% in experiment [4] (setting [7]); 96% (active) in experiment [4] (setting [8]); 96.8% (active) in experiment [4] (at 50.0 µM). The growth inhibition in experiment [5] (setting [7]) is -3%; in experiment [5] (setting [8]), 97% (active); in experiment [5] (at 50.0 µM), 97.5% (active); in experiment [6] (setting [7]), 26%; in experiment [6] (setting [8]), 98% (active); in experiment [6] (at 50.0 µM), 97.7% (active).
With `CCCCCCCCCCCC(O)CN1CCOCC1` (configuration not stated), the growth inhibition is 49% in experiment [1] (setting [7]); 1% in experiment [1] (setting [8]); 98.4% (active) in experiment [1] (at 50.0 µM); 46% in experiment [2] (setting [7]); 9% in experiment [2] (setting [8]); 97.5% (active) in experiment [2] (at 50.0 µM). Also, the growth inhibition in experiment [3] (setting [7]) was 49%; in experiment [3] (setting [8]) it was -2%; in experiment [3] (at 50.0 µM), 43.8%; in experiment [4] (setting [7]) it was 46%; in experiment [4] (setting [8]), 8%; in experiment [4] (at 50.0 µM) it was 91.5% (active). Further, the growth inhibition in experiment [5] (setting [7]) is 57%; in experiment [5] (setting [8]) it was 31%; in experiment [5] (at 50.0 µM) it was 98.8% (active); in experiment [6] (setting [7]), 43%; in experiment [6] (setting [8]) it was 4%; in experiment [6] (at 50.0 µM), 94% (active).
